Screening data: PubChem BioAssay, several laboratories
JNK3 inh: inhibitors of human JNK3 kinase | P53779 | purified JNK3 kinase activity, HTS | inhibition, % at 8 µM | 0.61% of 60,000 active; in the data active means inhibition above about 17%;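 further: 0% = DMSO and 100% = reference inhibitor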
Target sequence (P53779 whole entry, looked up): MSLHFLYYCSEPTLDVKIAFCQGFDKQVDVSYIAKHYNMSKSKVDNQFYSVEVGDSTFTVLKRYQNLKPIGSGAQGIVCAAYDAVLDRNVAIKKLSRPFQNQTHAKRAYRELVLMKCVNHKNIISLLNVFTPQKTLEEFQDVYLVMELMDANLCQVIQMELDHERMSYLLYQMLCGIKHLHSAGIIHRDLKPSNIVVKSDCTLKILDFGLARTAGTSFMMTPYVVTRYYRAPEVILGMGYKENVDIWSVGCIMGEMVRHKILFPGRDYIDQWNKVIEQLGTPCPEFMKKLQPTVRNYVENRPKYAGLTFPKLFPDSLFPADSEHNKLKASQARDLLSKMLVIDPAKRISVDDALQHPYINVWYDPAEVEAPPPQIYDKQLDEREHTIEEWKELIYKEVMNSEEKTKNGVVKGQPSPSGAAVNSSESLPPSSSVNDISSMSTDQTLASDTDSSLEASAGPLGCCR
Her2 expr inh: Her2 kinase expression inhibition. P04626. SKBR-3 HER2 protein level, AlphaScreen, 18-24 h; hits give low values. HER2 level % of control, % at 10 µM. 0.69% of 65,000 active;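 active means HER2 level under 5% of the carrier-only control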;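 further: 100% = DMSO carrier and 0% = 500 nM PU-H71 HSP90 inhibitor; lower value means stronger loss of Her2 protein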
M1 agonist: M1 muscarinic receptor agonism; CHO-M1 cells, Fluo-4 calcium fluorescence, agonist mode; hits give high values; B-score at 10 µM; AID 626; 3% of 64,000 active;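 active means fluorescence rise, raw or as B-score row- and column-corrected plate score, outside the 99.7% band of its plate's samples, either direction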
FXIa mix inh: blocks human factor XIa in pooled compound mixtures; P03951; purified FXIa, fluorogenic substrate; inhibition, % at 5 µM; 0.19% of 62,000 active; AID 680;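 further: each value is inhibition by a whole ten-compound pool holding the compound; 0% = enzyme with no mixture and 100% = wells lacking enzyme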
FXIIa mix inh: inhibitors of human coagulation factor XIIa, pooled mixtures | P00748 | purified FXIIa, fluorogenic substrate | inhibition, % at 5 µM | 0.2% of 62,000 active | AID 684;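 further: 0% = enzyme without compound and 100% = no enzyme blank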
M1 antag: blocks the rat M1 muscarinic receptor response to acetylcholine; P08482; CHO-M1 cells, Fluo-4 calcium, ACh EC80 antagonist mode; hits give low values; B-score at 10 µM; 3.4% of 64,000 active; AID 628;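 active means calcium fluorescence response, raw or row-and-column corrected B-score, differing from the plate sample mean either way at a set confidence level, mostly lower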
M1 antag conf: M1 muscarinic receptor (rat) antagonism, confirmed; shares compounds with M1 antag; CHO-M1 cells, Fluo-4 calcium, ACh EC80 antagonism; hits give low values; calcium response (max-min fluorescence) at 10 µM; 43% of 1,700 active; AID 677;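 active means calcium response below the same-plate mean of wells given acetylcholine alone at its 80%-effect dose, minus 3 SD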;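 further: raw fluorescence intensity difference in arbitrary instrument units and not normalized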
mGluR4 antag: acts on human mGluR4 in M1 antagonist selectivity test; shares compounds with M1 antag; CHO-mGluR4 calcium flux, Fluo-4 fluorescence, glutamate EC80; hits give low values; fluorescence response (max-min) at 10 µM; 0.9% of 1,700 active; AID 678;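 active means fluorescence response below the plate's average for near-maximal glutamate wells, less 3 SD of those wells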;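 further: raw unnormalized fluorescence span taken in the window right after glutamate addition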
Numbers without * were called inactive; · = no result given. Compounds with a hit are over-represented: about 6.9% of the library has one in this group of screens. Unless noted, no stated cut-off is given here; in the data, active means inhibition above about 20% (passing the limit was not always enough); inactive means the rest.

SMILES	JNK3 inh	Her2 expr inh	M1 agonist	FXIa mix inh	FXIIa mix inh	M1 antag	M1 antag conf	mGluR4 antag
O=C(COc1ccccc1Cl)OCC(=O)N1CCN(S(=O)(=O)c2ccccc2)CC1	-6.2	111.6	-0.875	5.6	-1.9	0.29	·	·
CCOC(=O)c1sc2ncnc(NCC(c3cccs3)N(C)C)c2c1C (stereo not given)	2.2	48.3	-0.232	0.7	8.4	-3.38*	496*	188
O=C(NCCN1CCOCC1)c1ccc2c(c1)N(Cc1ccc(F)cc1)C(=O)CS2	-0.3	101.5	0.465	-6.0	0.3	-9.13*	398*	214
CCOc1ccc(-c2[nH]ncc2Oc2ccccc2OC)c(O)c1	-5.7	66.4	1.62	1.9	9.4	0.0179	·	·
N#CCSc1nc2c(cc1C#N)CCCCCC2	15.0	136.5	0.0621	·	·	-5.32*	205*	259
CCOc1ccc(-c2cc3nc(C4CCN(C(=O)OC(C)(C)C)CC4)c(C(=O)O)cn3n2)cc1	-5.5	135.9	-0.198	-0.5	5.3	-1.1	·	·
CCOc1ccccc1NC1c2ccccc2C(=O)N1Cc1ccco1 (stereo not given)	4.3	96.0	0.298	0.2	-14.3	-0.863*	531	247
N/C(=N\c1nc2ccccc2o1)NC(=O)c1ccccc1NC(=O)c1ccccc1	-1.1	47.8	2.42	·	·	-0.113	·	·
COc1ccc(Cl)cc1NC(=O)c1cccnc1	6.1	94.1	0.276	-5.3	9.4	0.00031	·	·
CCCCCCC1C(C#N)=C(N)OC2=C1C(=O)CCC2 (stereo not given)	-1.2	94.9	-0.3	5.8	13.0	-2.34*	434*	236
COc1ccccc1Cc1noc(COc2cccc(C)c2C)n1	5.0	81.8	-1.23	4.2	1.7	-2.68*	575	247
CCN(CC)C(=O)C1CCCN(C/C=C/c2ccccc2)C1 (stereo not given)	-4.8	105.9	3.99	14.8	2.8	-2.74*	566	240
O=C1CN(C(=O)c2ccco2)C(c2ccccc2)c2cc(Cl)ccc2N1 (stereo not given)	-4.6	103.0	0.343	3.9	-11.8	-0.228	·	·
COc1cccc(CN2C(=O)CCC2(C)C(=O)NC2CCCCC2)c1 (stereo not given)	1.6	89.7	-0.486	4.7	2.6	-3.5*	582	229
CC(=O)c1ccccc1NS(=O)(=O)c1c(C)nn(-c2ccccc2)c1C	5.0	65.6	-0.868	5.7	2.2	-3.4*	569	241
COc1ccc(N(CC(=O)N2CCN(Cc3ccc4c(c3)OCO4)CC2)S(C)(=O)=O)cc1OC	4.0	145.3	0.381	-6.2	-17.0	0.862	·	·
CN1CCN(C2=Nc3ccccc3Oc3ccc(Cl)cc32)CC1	2.5	102.9	0.265	6.8	7.4	-12.8*	14.9*	267
O=C(c1noc2c1CCc1ccccc1-2)N1CCc2ccccc2C1	-0.9	86.7	·	4.2	-12.8	·	·	·
COc1cc2c(cc1OC)C(C(=O)Nc1ccc3c(c1)OCCO3)C(c1cccnc1)N(C)C2=O (stereo not given)	·	103.7	·	3.1	27.4	·	·	·
CC(C)(C)c1ccccc1NC(=O)c1ccco1	-0.5	150.7	0.0173	4.6	0.1	-0.155	·	·
c1ccc(CN2CCC(N3CCN(Cc4ccc5c(c4)OCO5)CC3)CC2)cc1	4.0	81.1	-0.496	-5.1	-0.9	-2.26*	330*	197
COC(=O)c1ccc(CSc2nc(C)nc3c2c(=O)n(C)c(=O)n3C)o1	4.0	111.8	-0.0984	0.1	6.6	-2.04*	500*	242
CCCNC(=O)C1=C(C)C(=O)OC12CCC(C)CC2 (stereo not given)	0.8	94.1	0.196	2.3	8.2	-2.25*	602	225
CS(=O)(=O)N(CC(=O)NC1CC2CCC1C2)c1cccc(C(F)(F)F)c1 (stereo not given)	-2.6	96.2	-1.08	13.7	5.0	-0.777	·	·
Cc1cc(CN2C(=O)c3ccccc3C2=O)cc(N2CCOCC2)c1	5.2	92.8	-0.00317	-6.6	7.8	0.41	·	·
SMILES	JNK3 inh	Her2 expr inh	M1 agonist	FXIa mix inh	FXIIa mix inh	M1 antag	M1 antag conf	mGluR4 antag
O=C(Nc1ccc(-c2noc(-c3cccs3)n2)cc1)c1cccnc1	5.6	97.4	0.169	2.0	5.4	-0.583	·	·
COc1ccc(C2C=C(c3ccccc3)Nc3nnnn32)cc1 (stereo not given)	-3.3	81.6	-0.87	3.8	9.6	0.018	·	·
CCN(CC)C(=O)C1CCCN(Cc2ccc(F)c(F)c2)C1 (stereo not given)	-3.5	100.0	0.828	0.6	0.2	-4.11*	649	256
CCOc1ccc(C(=O)C2CCN(CC(=O)Nc3ccccc3N3CCOCC3)CC2)cc1	·	52.7	0.111	-15.2	2.0	0.0928	·	·
Cc1cc(C)nc(-n2nc(C)c(C3(O)C(=O)Nc4ccccc43)c2N)n1 (stereo not given)	·	114.9	0.11	-1.1	1.4	0.0794	·	·
Cc1ccccc1NC(=O)C1CCCN1C(=O)NC1CCCCC1 (stereo not given)	-5.4	74.1	0.0257	-1.3	7.4	0.014	·	·
O=C1C2ON(c3ccccc3)C(c3cccnc3)C2C(=O)N1c1ccccc1 (stereo not given)	3.1	91.0	-0.0521	7.1	-19.2	-1.02	·	·
Cc1cc(C(=O)CSc2nncs2)c(C)n1-c1ccc2c(c1)OCO2	-5.3	87.4	-0.0083	40.5	7.0	-4.18*	403*	227
CC(=O)N1CCC(N(CCCOC(C)C)C(=O)Nc2ccc(Cl)cc2)CC1	-0.2	106.0	-0.0842	5.3	1.1	0.17	·	·
OC(COCc1ccc(Cl)cc1)CN1CCN(CC(O)COCc2ccc(Cl)cc2)CC1 (stereo not given)	-1.7	69.0	0.675	5.3	0.9	-1.89*	444*	255
Cc1onc(-c2ccccc2Cl)c1C(=O)Nc1ccc(-n2nncc2-c2ccco2)cc1	·	102.1	-0.212	3.0	-4.0	-1.86*	379*	208
c1ccc(Oc2cccc(NC3=NCCC3)c2)cc1	-4.0	94.5	-0.764	-2.0	7.3	-3.48*	393*	265
O=C(NCCN1CCCCC1)Nc1ccc(F)c(Cl)c1	-7.3	107.8	0.228	0.2	-19.1	-2.81*	569	216
CCN(CC)CCOC(=O)C1(c2ccc(OC)c(OC)c2)CCCC1	-13.2	135.5	0.536	13.0	-18.6	-10.8*	165*	195
COc1cc(C2C(C#N)=C(N)Oc3n[nH]c(C)c32)cc2c1OCO2 (stereo not given)	-5.6	106.5	0.0944	3.0	11.9	-4.78*	642	228
Cc1ccc(NC(=O)Cc2nc(CSc3nnc(-c4ccc5c(c4)OCO5)o3)cs2)cc1	5.4	53.3	-0.0503	9.2	-2.0	-0.426	·	·
CSc1ccc(S(=O)(=O)N2CCN(Cc3ccc4c(c3)OCO4)CC2)cc1	-9.1	93.5	-0.159	7.5	0.7	-2.11*	440	208
CCN(CC)S(=O)(=O)c1ccc(C(=O)OC2CCCCC2CN(C)C)cc1 (stereo not given)	-2.8	77.2	0.0484	15.8	-2.3	-4.55*	509	219
CCn1c(=N)n(CC(=O)c2ccco2)c2ccccc21	-2.8	61.8	-0.0879	0.6	8.1	-4.02*	471	223
